Inconclusive results are not listed. The source made the active and inactive calls. Unless noted, calls come from the whole dose curve; as a rule, active = well fitted curve in the direction sought with a large enough effect in the repeat runs; inconclusive = weak or mixed curves; inactive = no such curve, though single readings can be large; an effect the other way counts as inactive or inconclusive.

Assay [1] is described as follows: qHTS assay to identify small molecule agonists of the RXR signaling pathway - cell viability counter screen (AID 1159529).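 For activity change, negative = cytotoxicity: HEK 293T cells carrying an RXR-alpha UAS beta-lactamase reporter.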 Note: nearly all actives have a fitted effect of over 50% in size. Note: potency is the fitted concentration of half-maximal effect. Conditions: RXR-alpha-bla HEK293T viability, CellTiter-Glo, 16 h; series mostly up to 76.8 µM. The essentials:
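Tox21 10K compounds were tested for cytotoxicity against GeneBLAzer RXR-alpha HEK 293T cells grown in 2% charcoal-stripped FBS. Exposure lasted 16 hr at 37 C, 5% CO2; viability read by CellTiter-Glo luminescence.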
(Quantitative high-throughput screening tests each substance at several concentrations.)

The nature of assay [2]: qHTS assay to identify small molecule antagonists of the retinoid acid receptor (RAR) signaling pathway - cell viability counter screen (AID 1159551). Note: nearly all actives have a fitted effect of over 35% in size. Conditions: C3RL4 cells viability, ATP luminescence (CellTiter-Glo), 6 h; series mostly up to 92.4 µM. The essentials: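 C3RL4 RARE-luciferase cells, 1,000/well, incubated overnight, then dosed with compound plus 1 uM retinol (final). After 6 hr at 37 C, viability read by CellTiter-Glo ATP luminescence following 30 min at room temperature.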

The nature of assay [3]: qHTS assay to identify small molecule antagonists of the retinoic acid receptor (RAR) signaling pathway (AID 1159552; note: nearly all actives have a fitted effect of over 50% in size; note: potency is the fitted concentration of half-maximal effect). Conditions: C3RL4 RARE luciferase reporter, retinol-stimulated, 6 h; series mostly up to 92.4 µM. Summed up:
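Overnight-plated C3RL4 reporter cells get compound, then retinol to 1 uM final; plates sit 6 hr at 37 C, 5% CO2. A luciferase reagent is added and light output recorded after 30 min at room temperature.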

Assay [4] is described as follows: qHTS assay to identify small molecule agonists of the retinoic acid receptor (RAR) signaling pathway (AID 1159553). The following applies: C3RL4 RARE luciferase reporter, agonist, 6 h; series mostly up to 73.3 µM. The essentials: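 C3RL4 RARE-luciferase cells were seeded at 1,000/well and grown overnight at 37 C, then exposed to compounds for 6 hr at 37 C, 5% CO2. Luciferase reagent was added and luminescence was read after 30 min at room temperature.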

A short description of assay [5]: qHTS assay to identify small molecule antagonists of the estrogen related receptor (ERR) signaling pathway (AID 1224819; note: nearly all actives have a fitted effect of over 50% in size; note: potency is the fitted concentration of half-maximal effect). Conditions: ERR reporter cell line, luciferase inhibition; series mostly up to 46.1 µM. Summed up:
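ERR reporter cell line (NTP) plated at 2,000 cells/well, settled 6 h at 37C/5% CO2, then exposed to LOPAC compounds for 18 h at 37C. One-Glo luciferase luminescence read after 30 min at room temperature.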

Assay [6] is described as follows: qHTS assay to identify small molecule agonists of the estrogen related receptor (ERR) signaling pathway (AID 1224820). Conditions: ERR reporter cell line, luciferase agonist mode; series mostly up to 46.1 µM. The essentials:
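Cells: ERR line from NTP, 2,000/well. Pre-incubation 6 h, 37 C/5% CO2. Compound (DMSO) pin transfer, 18 h 37 C. One-Glo, 30 min RT, luminescence.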

Assay [7] in a line: qHTS assay to identify small molecule agonists of the estrogen related receptor signaling pathway with the pleiotropic PPARgamma coactivator (PGC) (AID 1224823). The following applies: ERR/PGC reporter cell line, luciferase agonist mode; series mostly up to 46.1 µM. The essentials:
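Steps: plate PGC/ERR cells at 2,000 cells/well; incubate 6 h, 37 C/5% CO2; pin-transfer compounds (DMSO); incubate 18 h, 37 C; add One-Glo; 30 min RT; read luminescence.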

The test system of assay [8] is estrogen-related receptor alpha (ERRalpha) with PGC-1alpha coactivator, human. As to the kind of experiment: qHTS assay to identify small molecule antagonists of the estrogen related receptor signaling pathway with the pleiotropic PPARgamma coactivator (PGC) (AID 1224821; calls by dose curve; note: nearly all actives have a fitted effect of over 50% in size; note: potency is the fitted concentration of half-maximal effect). Conditions: ERR/PGC reporter cell line, luciferase, antagonist mode; series mostly up to 46.1 µM. Summed up:
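Luminescent read-out (One-Glo, 30 min at room temperature) following 18 h treatment of PGC/ERR cells at 37 C with compounds delivered in DMSO. Cells had settled 6 h at 37 C/5% CO2 before dosing.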

Assay [9] is described as follows: qHTS assay to identify small molecule antagonists of the estrogen related receptor (ERR) signaling pathway - cell viability counter screen (AID 1224818). Conditions: ERR reporter cell line viability counter screen; series mostly up to 46.1 µM. Summed up:
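ERR cells, 2,000 per well, compound added after 6 h and incubated 17.5 h at 37 C. Viability read by CellTiter-Fluor fluorescence after a further 30 min at 37 C.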

The nature of assay [10]: qHTS assay to identify small molecule antagonists of the estrogen related receptor signaling pathway with the pleiotropic PPARgamma coactivator (PGC) cell viability counter screen (AID 1224822). The following applies: ERR/PGC reporter cell line viability counter screen; series mostly up to 46.1 µM. The essentials: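 PGC/ERR cells rested 6 h, then compound-treated 17.5 h at 37 C. CellTiter-Fluor added for 30 min at 37 C, viability measured by fluorescence intensity.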
% is set by controls: 0 for no effect and ±100 for the full control effect.

On to `CCNc1cc(O)ccc1C`, for which the Potency entry in [1], in [2] and in assay [3] was “inactive” throughout.

As for `C=C1C(=C/C=C2\CCC[C@]3(C)[C@@H]([C@H](C)/C=C/[C@@H](O)C4CC4)CC[C@@H]23)C[C@@H](O)C[C@@H]1O`, in assay [1], the Potency is 23.9 µM (active). The Potency result in assay [2] and in [3] was “inactive” each time.

For the compound `O=C(c1ccc(F)cc1)C1CCN(CCn2c(=S)[nH]c3ccccc3c2=O)CC1`, the Potency result in assay [1], in assay [2] and in [3] was “inactive” throughout.

As for `CC(C)OC(=O)C(C)N(C(=O)c1ccccc1)c1ccc(F)c(Cl)c1` (stereo not drawn), the Potency result in assay [1], in assay [2] and in assay [3] was “inactive” in each case.

Turning to `OC(C#CCN1CCCC1)(c1ccccc1)c1ccccc1`, the Potency entry in [1], in assay [2], in assay [3] and in [4] was “inactive” throughout.

As to `CC(CC=O)c1ccccc1` (stereo not drawn), the Potency entry in assay [1], in [2] and in assay [3] was “inactive” each time.

Turning to `O=P(O)(OCc1ccccc1)OCc1ccccc1`, the Potency result in assay [1], in [2] and in [3] was “inactive” throughout.

Turning to `COc1cc(Cl)c(OC)cc1N`, the Potency entry in assay [1], in assay [2], in assay [3] and in assay [4] was “inactive” throughout.

`NCc1ccccc1Sc1ccccc1CO`: the Potency entry in assay [1], in [2], in assay [3] and in [4] was “inactive” in each case.

Consider `C#Cc1cccc(Nc2ncnc3cc(OCCOC)c(OCCOC)cc23)c1`, for which the Potency result in assay [1], in [2] and in assay [3] was “inactive” throughout.

As to `COc1ccc(-c2nc3ccc(C4=NNC(=O)CC4C)cc3[nH]2)cc1` (stereo not drawn), the Potency entry in assay [1], in assay [2] and in assay [3] was “inactive” throughout.

As for `OCCNCc1ccccc1`, the Potency entry in [1], in [2], in assay [3] and in assay [4] was “inactive” each time.

As for `CCn1cc(C(=O)O)c(=O)c2cnc(N3CCNCC3)nc21`, the Potency entry in [1], in assay [2] and in [3] was “inactive” throughout.

For the compound `COc1ccc2cccc(CCNC(C)=O)c2c1`, the Potency entry in [1], in [2], in [3] and in [4] was “inactive” in each case.

As for `Cc1cccc(C)c1OCC(=O)N[C@@H](Cc1ccccc1)[C@@H](O)C[C@H](Cc1ccccc1)NC(=O)[C@H](C(C)C)N1CCCNC1=O`, the Potency in assay [1] was 23.9 µM (active). The Potency entry in assay [2] and in [3] was “inactive” throughout.

`CCOc1ccc(N=Nc2ccc(/C=C/c3ccc(N=Nc4ccc(OCC)cc4)cc3S(=O)(=O)O)c(S(=O)(=O)O)c2)cc1`: the Potency entry in [1], in [2] and in assay [3] was “inactive” throughout.

As for `CCCCCC[C@@H](O)C/C=C\CCCCCCCC(=O)OC`, the Potency entry in [1], in assay [2] and in [3] was “inactive” in each case.

In the case of `O=C1CCC(=O)O1`, the Potency result in assay [1], in [2] and in assay [3] was “inactive” in each case.

As for `CN1C[C@H]2c3ccccc3Oc3ccc(Cl)cc3[C@@H]2C1`, the Potency result in [1], in [2], in assay [3] and in assay [4] was “inactive” each time.

Consider `O=C1C(O)=C(O)C(=O)C(O)=C1O`, for which the Potency entry in assay [1], in [2] and in assay [3] was “inactive” throughout.

For `O=CC1CC=CCC1` (stereo not drawn), the Potency result in assay [1], in assay [2], in assay [3] and in assay [4] was “inactive” each time.

For `O=[N+]([O-])c1ccc2[nH]ncc2c1`, the Potency result in [1], in [2] and in [3] was “inactive” throughout.

Turning to `c1ccc(-c2ccccn2)nc1`, in [5], the Potency entry was “inactive”. Besides, the result in assay [6] and in [7] was inactive.

With `NC(N)=NCCC[C@H](N)C(=O)O`, the Potency entry in assay [5] and in assay [8] was “inactive” in each case. Besides, the result in assay [6] and in assay [7] was inactive.

Regarding `CCc1c(C(=O)NN2CCCCC2)nn(-c2ccc(Cl)cc2Cl)c1-c1ccc(Br)cc1`, the Potency result in assay [1], in [2] and in assay [4] was “inactive” throughout.

With `Brc1c2ccccc2c(Br)c2ccccc12`, the activity change, negative = cytotoxicity in [1] was 0.822% [at 6.97 µM] (inactive); in assay [2], 11.4% [at 8.39 µM] (inactive). Moreover, in assay [4], the activation is -1.37% [at 8.36 µM] (inactive).

For the compound `C=CC(=O)OCCOc1ccccc1`, the Potency entry in assay [1] was “inactive”. The Potency in assay [3] was 48.5 µM (active).

Consider `Nc1cccc([N+](=O)[O-])c1`, for which the Potency entry in assay [1], in [2] and in [4] was “inactive” in each case.

For the compound `COc1cc(C(=O)OCCCN2CCCN(CCCOC(=O)c3cc(OC)c(OC)c(OC)c3)CC2)cc(OC)c1OC`, the Potency entry in assay [1], in [2], in assay [5] and in assay [8] was “inactive” throughout. For the same compound, the compound was classed as inactive in [6] and in assay [7].

Take `CC(C)C[C@H]1C(=O)N2CCC[C@H]2[C@]2(O)O[C@](NC(=O)[C@@H]3C=C4c5cccc6[nH]c(Br)c(c56)C[C@H]4N(C)C3)(C(C)C)C(=O)N12`: the Potency entry in assay [1], in [2] and in assay [4] was “inactive” each time. Also, the results for the Potency in assay [5] and in assay [8] were 16.8 µM (active) and 16.2 µM (active), respectively. Moreover, the result in assay [6] and in [7] was inactive.

For `CC(=O)NO`, the Potency entry in [1], in [2] and in assay [4] was “inactive” throughout.

On to `C/C(=C(\CCOP(=O)(O)O)SC(=O)c1ccccc1)N(C=O)Cc1cnc(C)nc1N`, for which the activity change, negative = cytotoxicity in assay [1] is -1.63% [at 6.97 µM] (inactive). Further, in [3], the activity, negative = inhibition was 10.1% [at 8.39 µM] (inactive). For the same compound, in [4], the activation was 0.351% [at 8.36 µM] (inactive).

As to `COC(C)(C)CCO`, the Potency entry in assay [1], in assay [2] and in assay [4] was “inactive” each time.

In the case of `COc1cc2nc(N(C)CCCNC(=O)C3CCCO3)nc(N)c2cc1OC` (stereo not drawn), the Potency result in assay [1], in assay [2], in assay [4], in assay [5] and in [8] was “inactive” throughout. Further, the compound was called inactive in assay [9], in assay [6], in assay [10] and in assay [7].

`C[N+]1(C)CCC(OC(=O)C(O)(c2ccccc2)C2CCCC2)C1` (stereo not drawn): the Potency result in [1], in [2] and in assay [4] was “inactive” each time.

`O=C(O)C(S)C(S)C(=O)O` (stereo not drawn): the Potency result in assay [1], in assay [2] and in assay [4] was “inactive” each time.

The record behind these values is PubChem BioAssay (Tox21).
